Laboratory results reported in the supplement of paper PMC6555819.

Legend:
Assay in all cases: PBM binding z-score (relative to random genomic background probes); higher = stronger binding; sequences stand for … in GC…GCGATTGACAGCGTAGAATGAAGG
[1] = test system: PPARg:RXRa DBDmut IVT, anti-RXR (DBD mutation: RXRa K156A/R161A, NR concentration 270 nM, RXRa partner concentration 90 nM)
Procedure, shortened: (§1)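 Custom Agilent 4×180K protein-binding microarrays carried double-stranded probes. Their 34-nt variable regions held direct-repeat seeds, single-nucleotide variants, half-site ablations and random human genomic background sequences. Arrays were incubated 1 h with ligand-free nuclear receptor dimers in PBS pH 7.4, 2% milk, 0.02% Triton X-100, 1 mM DTT, 0.2 mg/mL BSA and 0.4 mg/ml salmon testes DNA. Antibodies against each partner (one per run) detected binding, and scanned fluorescence was regression-normalized. Binding z-scores use random background probes as reference.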

[2] = test system: PPARg:RXRa IVT, anti-PPARg (NR concentration 270 nM, RXRa partner concentration 90 nM)
Procedure, shortened: as §1

[3] = test system: PPARg DBDmut:RXRa IVT, anti-PPARg (DBD mutation: PPARg1 K132A/R137A, NR concentration 270 nM, RXRa partner concentration 90 nM)
Procedure, shortened: as §1

[4] = test system: PPARg DBDmut IVT, anti-PPARg (DBD mutation: PPARg1 K132A/R137A, NR concentration 270 nM)
Procedure, shortened: as §1

[5] = test system: PPARg homodimer (NR concentration 180 nM)
Procedure, shortened: as §1

[6] = test system: PXR:RXRa (NR concentration 270 nM, RXRa partner concentration 90 nM)
Procedure, shortened: as §1

[7] = test system: PXR homodimer (NR concentration 270 nM)
Procedure, shortened: as §1

[8] = test system: RARa:RXR (NR concentration 270 nM, RXRa partner concentration 90 nM)
Procedure, shortened: as §1

[9] = test system: RARa homodimer (NR concentration 270 nM)
Procedure, shortened: as §1

[10] = test system: RARb:RXRa (NR concentration 270 nM, RXRa partner concentration 90 nM)
Procedure, shortened: as §1

Row | Sequence | PBM binding z-score [1] | PBM binding z-score [2] | PBM binding z-score [3] | PBM binding z-score [4] | PBM binding z-score [5] | PBM binding z-score [6] | PBM binding z-score [7] | PBM binding z-score [8] | PBM binding z-score [9] | PBM binding z-score [10]
1 | CAAACTATGTCACGAAAGGTCAAAGTCGAATGAC | 5.09 | 5.93 | 3 | 0.957 | 3.47 | 6.07 | 2.12 | 6.01 | 2.87 | 4.92
2 | TCTATTAGTTGAAGGGTAACCGACGAGTCCGTTT | 2.52 | 0.636 | 0.556 | 0.761 | 1.56 | 1.03 | 0.714 | 1.09 | 1.6 | 0.96
3 | AGAATGAGGTTATACGCAGATCAGGGAAGAAAGT | 2.73 | 2.31 | 1.31 | 0.997 | 0.831 | 1.14 | 0.481 | 1.59 | 0.675 | 1.52
4 | CGTCCAAGTTCAACTAAGGTAACGTAAAGCACGC | 0.15 | 1.1 | 0.262 | 0.451 | 1.83 | 4.44 | 2.78 | 2.38 | 0.942 | 3.63
5 | ATCGAAAGGTCGTGAGGTGAGTAAACAGAAAGGC | 0.111 | 2.34 | 1.06 | 0.746 | 1.39 | 2.84 | 0.0266 | 4.08 | 0.931 | 3.94
6 | CATCCAGGGTCAGCTAGGCCAGAGTAGGGACGGC | 0.695 | 2.52 | 0.576 | 0.124 | 1.54 | 2.31 | -0.182 | 3.25 | 0.407 | 4.03
7 | CCAGTCAGGTGAGAAGGTAACTCAGCCTCGATTA | 1.41 | 1.02 | -1.66 | -1.63 | 0.612 | -0.228 | -0.000389 | 0.355 | 0.15 | 0.754
8 | CCTACTGGGCCCAGGTCATTGATCAGTCAAAGCA | -0.465 | 1.3 | -0.756 | -1.2 | 0.811 | 1.72 | 0.241 | 2.05 | 0.064 | 1.95
9 | CAAACTATGTCAAAGGTCAAAGTCGAGCCAACCA | 5.12 | 6.61 | 1.88 | 0.733 | 3.54 | 5.93 | 1.52 | 7.09 | 2.38 | 5.1
10 | GCAGACAGGTGAAACGCAGGTAACCCAGGGTGGC | 0.158 | 0.862 | -0.147 | -0.879 | -0.777 | -0.365 | -0.8 | 0.305 | -1.34 | 0.601
11 | GCATATAGGTAATACAAAGTGAAAGTCCGATTGT | 4.28 | 2.73 | 0.942 | 1.36 | -0.267 | -0.28 | -0.0675 | -0.178 | 0.391 | -0.152
12 | TCTTGTAGATCAAAGGTTAAGAAAGCCGAAGCCT | 2.11 | 3.55 | 0.0229 | 0.863 | 1.18 | 2.02 | -0.0145 | 3.24 | 0.581 | 1.85
13 | CCTTACGGGTCACTCCAGGTTAAAGCATCGGAGT | 2.31 | 3.73 | -0.0185 | -0.224 | 2.3 | 5.3 | 0.114 | 4.1 | 0.271 | 3.67
14 | CAAACTGGGTCACCGGAAGGTCAAAGTCCGCATG | 8.13 | 8.83 | 1.41 | 0.892 | 6.19 | 5.57 | 1.27 | 6.73 | 0.623 | 4.9
15 | CGTCCAAGGTGATAGGAGGTCAGTGAAGACAGAT | 1.37 | 2.78 | 0.0253 | 0.186 | 1.91 | 3.57 | 0.47 | 2.31 | 0.367 | 2.85
16 | CCTACTGGGCCATCCGGTCATTGATATCAACGTT | 3.87 | 4.21 | -0.352 | -0.431 | 0.811 | -0.0327 | -0.0108 | 0.187 | -0.315 | 1.42
17 | CGACCAAGGTCAATGCTAGGTCAGTGAAAGCATT | 3.29 | 3.59 | -0.925 | -0.0967 | 4.22 | 4.59 | 0.845 | 5.71 | 0.803 | 5.03
18 | ACAGACAGGTGATTGAAGGTAACTCAGCTGGACG | 0.234 | 0.403 | -0.375 | -0.0689 | 0.449 | -0.285 | -0.239 | 0.452 | -0.476 | 0.303
19 | CGAACTGGGTCAAGGACAGTGAATCTCCGCACGC | 7.45 | 7.82 | 5.86 | 3.4 | 1.92 | 1.28 | -0.104 | 1.94 | 0.123 | 3.39
20 | CTCGAAAGGTCGTGCTCAGCTGAGTATACCAAAC | 0.87 | 1.49 | 0.246 | 0.618 | 1.59 | 2.99 | -0.206 | 3.49 | 0.13 | 3.72
21 | TCTAGTTGGTCAAAGGTCGCACACTCGAAATGCG | 3.09 | 5.25 | 1.76 | 1.51 | 4.25 | 3.78 | 0.71 | 5.01 | 1.36 | 3.29
22 | CAAACTAGGTCAAGAGGTCAAAGTGCGCTTCCCG | 8.41 | 8.51 | 1.86 | 0.825 | 5.5 | 6.13 | 2.6 | 7.48 | 2.21 | 5.47
23 | GATACAGGGTCAGCTAGAGGCCTGAGTATGGAAA | 1.41 | 1.85 | -0.274 | -0.805 | 1.14 | 1.73 | -0.266 | 2.75 | -0.534 | 3.74
24 | TCTTGTAGATCAATAGGGGTTAAGAAAGTGCGCT | 2.59 | 1.26 | 1.26 | 1.11 | 1.01 | 3.87 | 0.265 | 2.8 | 0.509 | 1.2
25 | TCTGCCAGGTCAACGATGGTCAGCTAATCTGCTA | 2.07 | 2.98 | 0.16 | 0.24 | 1.11 | 2.56 | -0.453 | 2.89 | -0.675 | 4.02
